Our source for the growth inhibition values is the supplement of paper PMC8253809.

Where “and” joins values, the source holds several entries; their conditions need not be identical. Equal values may be shown once.

This assay deals with SUDIPGXIII (diffuse intrinsic pontine glioma line)
The experiment in a line: growth inhibition (% activity, log2 RLU normalised to DMSO / staurosporine); higher = more growth inhibition. Conditions: 33 µM. In short, it runs like this: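 On Geltrex-coated 384-well plates, pHGG cell lines and H9-derived neural stem cells were grown with approved drugs pinned in at a single final concentration of about 33 μM, in triplicate, for 7 days at 37 °C, 5% CO2. Per-plate normalisation of log2-transformed CellTiter-Glo luminescence to % activity between solvent and positive control wells followed. Each growth-inhibition value is the median over the replicates.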
For `Cc1cn(C2C=CC(CO)O2)c(=O)[nH]c1=O` (stereo unspecified), the growth inhibition came to 0.705%.
In the case of `Cc1cc(C2CCCCC2)n(O)c(=O)c1`, the growth inhibition was 21.3% and 10.6%.
On to `OCCOCCN1CCN(C(c2ccccc2)c2ccc(Cl)cc2)CC1` (stereo unspecified), for which the growth inhibition worked out at 1.1%.
On to `CCOC(=O)c1ccc(N)cc1`, for which the growth inhibition was 0.467%.
Next, `NS(=O)(=O)c1cc2c(cc1Cl)NC(C(Cl)Cl)NS2(=O)=O` (stereo unspecified): 0.0927%; `Clc1ccc2c(c1)C(N1CCNCC1)=Nc1ccccc1O2`: 0.741%.
Next, `C=C1CCC(O)CC1=CC=C1CCCC2(C)C1CCC2C(C)CCCC(C)(C)O` (stereo unspecified): -0.781%; `CC(=O)Oc1cc(C(F)(F)F)ccc1C(=O)O`: -2.75%; `CC(C)(C(=O)O)c1ccc(C(O)CCCN2CCC(C(O)(c3ccccc3)c3ccccc3)CC2)cc1` (stereo unspecified): -0.622%.
The value for `COc1ccccc1N1CCN(CCCNc2cc(=O)n(C)c(=O)n2C)CC1` was 1.17%.
As for `N=S(=O)(O)Cc1noc2ccccc12`, the growth inhibition is -0.253%.
